Results: PubChem BioAssay (NCI)
Where “and” joins values, the source holds several entries; their conditions need not be identical. Identical values can stand only once. About 83,000 compounds went through this panel and 20% of them were active in at least one assay; those are over-represented in the sample as a whole.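 For each line, cells grew in 96-well plates with the test compound present at a single concentration for 48 hours.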 Calls of active or inactive are those of the source. The calls were made as follows: active = growth percent below 10; inactive = the rest.

How the values were obtained:
Assay in all cases: NCI-60 one-dose screen, 48 h (100 = growth as untreated, 0 = no growth, -100 = all killed)
Settings in all cases: 10 µM unless noted
T-47D breast = test system: T-47D breast
BT-549 breast = test system: BT-549 breast
MDA-MB-435 melanoma = test system: MDA-MB-435 melanoma
SW-620 colon = test system: SW-620 colon
MCF7 breast = test system: MCF7 breast
HCT-116 colon = test system: HCT-116 colon
HCC-2998 colon = test system: HCC-2998 colon
KM12 colon = test system: KM12 colon

Measured: growth

O=C1C(SCc2ccccc2)=C(Cl)CN1c1ccc(Cl)cc1
inactive: T-47D breast 50.4% | BT-549 breast 109% | MDA-MB-435 melanoma 100% | SW-620 colon 101% | MCF7 breast 25.7% | HCT-116 colon 89.7% | HCC-2998 colon 95.9% | KM12 colon 99.1%

C#C[C@]1(O)CC[C@H]2[C@@H]3CC=C4c5sc(Nc6cc(C)cc(C)c6)nc5CC[C@]4(C)[C@H]3CC[C@@]21C
active: BT-549 breast -4.65% | SW-620 colon -20.1% | MCF7 breast -52.5% | KM12 colon -7.08%
inactive: T-47D breast 33.8% | MDA-MB-435 melanoma 20.7% | HCT-116 colon 12.5% | HCC-2998 colon 40.2%

O=C(Nc1ccc(N2CCOCC2)cc1)Nc1ccc2c(ccn2C(=O)c2cccc(F)c2)c1
inactive: T-47D breast 68.9% | BT-549 breast 71.7% | MDA-MB-435 melanoma 68.3% | SW-620 colon 74.5% | MCF7 breast 53.2% | HCT-116 colon 24.2% | HCC-2998 colon 62.4% | KM12 colon 74.1%

C#C[C@]1(O)CC[C@H]2[C@@H]3CC=C4c5sc(Nc6cc(Cl)ccc6OC)nc5CC[C@]4(C)[C@H]3CC[C@@]21C
active: BT-549 breast 3.68% | MDA-MB-435 melanoma -0.171% | SW-620 colon -20.7% | MCF7 breast -15.1% | HCT-116 colon 7.63%
inactive: T-47D breast 31.2% | HCC-2998 colon 54.3% | KM12 colon 31.9%

C#Cc1cc(OC)c(C(=O)Nc2ccc(F)cc2C(=O)Nc2cccc(S(=O)(=O)C(F)(F)F)c2)cn1
inactive: T-47D breast 23.4% | MDA-MB-435 melanoma 10.2% | MCF7 breast 13.1% | HCC-2998 colon 47.8%
active: BT-549 breast 1.8% | SW-620 colon 5.83% | HCT-116 colon 3.82% | KM12 colon 4.44%

COc1ccc(NC(=O)CCCCCCNC(=O)C(O)(O)C(F)(F)F)cc1
inactive: T-47D breast 18.7% | BT-549 breast 76.4% | MDA-MB-435 melanoma 38.8% | SW-620 colon 10.2% | MCF7 breast 38.4% | HCC-2998 colon 55.9% | KM12 colon 41.6%
active: HCT-116 colon 7.44%

C#CCN(C)CCCOc1ccc(NCc2ccc(C(=O)NO)cc2)cc1Cl
active: T-47D breast 0.446% | MDA-MB-435 melanoma 9.64%
inactive: BT-549 breast 75.4% | SW-620 colon 12.2% | MCF7 breast 18% | HCT-116 colon 10.7% | HCC-2998 colon 32.7% | KM12 colon 24.2%

CC(Nc1ncnc2ccc(-c3cnc4cnccn34)cc12)c1ccccc1 (stereo not given)
inactive: T-47D breast 17.5% | BT-549 breast 47.9% | MDA-MB-435 melanoma 69.1% | SW-620 colon 85.7% | MCF7 breast 33.5% | HCT-116 colon 72.3% | HCC-2998 colon 80.7% | KM12 colon 41.6%

COc1ccc(/C=N/NC(=O)c2c(N)nn(C)c2Nc2ccccc2)cc1Oc1ccccc1
inactive: T-47D breast 78.1% | BT-549 breast 94.1% | MDA-MB-435 melanoma 101% | SW-620 colon 100% | MCF7 breast 75.3% | HCT-116 colon 79.8% | HCC-2998 colon 101% | KM12 colon 92.7%

O=C(/C=C/Nc1ccc(S(=O)(=O)Nc2ncccn2)cc1)c1ccc(N=Cc2c(O)[nH]c3ccccc23)cc1
inactive: T-47D breast 93.1% | BT-549 breast 101% | MDA-MB-435 melanoma 100% | SW-620 colon 112% | MCF7 breast 87.4% | HCT-116 colon 111% | HCC-2998 colon 109% | KM12 colon 37.3%

C/C(=C(/C)C1CC1CCNC1CCC(NC(=O)OC(C)(C)C)CC1)c1ccccc1 (stereo not given)
active: HCC-2998 colon -55.6%
inactive: T-47D breast 45.5% | BT-549 breast 85.5% | MDA-MB-435 melanoma 52.8% | SW-620 colon 60.7% | MCF7 breast 15.5% | HCT-116 colon 33.6% | KM12 colon 73.7%

CC1=C(C)C(=O)C(Nc2cccc(C)c2)=C(Br)C1=O
active: T-47D breast 4.47%
inactive: BT-549 breast 106% | MDA-MB-435 melanoma 109% | SW-620 colon 107% | MCF7 breast 75.7% | HCT-116 colon 76.9% | HCC-2998 colon 111% | KM12 colon 105%

CCCCN1C(=O)/C(=c2\sc3n(c2=O)C2C(NN=3)N(CC)C(=O)N2CC)c2cc(C)ccc21 (stereo not given)
inactive: T-47D breast 93.8% | BT-549 breast 96.3% | MDA-MB-435 melanoma 84.5% | SW-620 colon 95.1% | MCF7 breast 80% | HCT-116 colon 85.3% | HCC-2998 colon 109% | KM12 colon 94.1%

COc1cc(OC)cc(-c2cc(-c3c[nH]c4ccccc34)nc(-c3c[nH]c4ccccc34)c2C#N)c1
inactive: T-47D breast 98.3% | BT-549 breast 104% | MDA-MB-435 melanoma 99.4% | SW-620 colon 103% | MCF7 breast 90.7% | HCT-116 colon 101% | HCC-2998 colon 113% | KM12 colon 98.7%

CC1=C(C)C(=O)C(Nc2ccc3c(c2)OCCO3)=C(Br)C1=O
inactive: T-47D breast 80.5% | BT-549 breast 101% | MDA-MB-435 melanoma 102% | SW-620 colon 107% | MCF7 breast 78.2% | HCT-116 colon 90.6% | HCC-2998 colon 102% | KM12 colon 93.7%

Cc1ccc(C)c(NC2=C(Cl)C(=O)c3nc(C)ccc3C2=O)c1
active: T-47D breast -58% | BT-549 breast -5.46% | MDA-MB-435 melanoma -82.4% | SW-620 colon -49.2% | MCF7 breast -58.5% | HCT-116 colon -74.1%
inactive: HCC-2998 colon 17.7% | KM12 colon 36.7%

Cc1ccc2c(n1)C(=O)C(Cl)=C(Nc1ccc(C(=O)OC(C)(C)C)cc1)C2=O
inactive: BT-549 breast 84% [9.25 µM] | MDA-MB-435 melanoma 87.6% [9.25 µM] | MCF7 breast 11.3% [9.25 µM] | HCC-2998 colon 103% [9.25 µM] | KM12 colon 105% [9.25 µM]
active: T-47D breast -8.23% [9.25 µM] | SW-620 colon -42% [9.25 µM] | HCT-116 colon -70.5% [9.25 µM]

CC(=O)N1N=C(c2cc3ccccc3oc2=O)CC1c1cn(-c2ccccc2)nc1-c1ccc(C)cc1 (stereo not given)
inactive: T-47D breast 96.4% | BT-549 breast 117% | MDA-MB-435 melanoma 102% | SW-620 colon 98.8% | MCF7 breast 90.8% | HCT-116 colon 92.1% | HCC-2998 colon 106% | KM12 colon 98.6%

CSc1ccc(/C(=N/N=C(N)N)c2ccc(Cl)cc2)cc1
inactive: T-47D breast 50.5%
active: BT-549 breast -37.3% | MDA-MB-435 melanoma -30.1% | SW-620 colon 2.54% | MCF7 breast 0.167% | HCT-116 colon -27.7% | HCC-2998 colon -68.2% | KM12 colon 5.79%

O=C(/C=C/c1cccc(C(F)(F)F)c1)Nc1cccc(C(F)(F)F)c1
inactive: BT-549 breast 118% | MDA-MB-435 melanoma 48.5% | SW-620 colon 33.5% | MCF7 breast 30.9% | HCT-116 colon 21% | HCC-2998 colon 57.4% | KM12 colon 24.4%
active: T-47D breast -6.89%

Cc1ccc2c(n1)C(=O)C(Cl)=C(Nc1ccc(C#N)cc1)C2=O
inactive: BT-549 breast 120% | MDA-MB-435 melanoma 99.5% | MCF7 breast 18.7% | HCT-116 colon 67.9% | HCC-2998 colon 108% | KM12 colon 102%
active: T-47D breast 7.98% | SW-620 colon -23.1%

C#Cc1nc(/C=C\CCCCCCC(=O)NO)cs1
inactive: T-47D breast 42.3% | BT-549 breast 87.5% | MDA-MB-435 melanoma 45.9% | SW-620 colon 23.9% | MCF7 breast 35.2% | HCT-116 colon 20.5% | HCC-2998 colon 98.8% | KM12 colon 41.2%

O=C(O)c1ccc(-n2c(=O)n(-c3cccc(C(F)(F)F)c3)c(=O)c3cc(-c4ccc(F)cc4F)ccc32)cc1
inactive: SW-620 colon 15.5% | HCC-2998 colon 13.4%
active: T-47D breast -5.81% | BT-549 breast -3.47% | MDA-MB-435 melanoma 5.93% | MCF7 breast 1.46% | HCT-116 colon 4.2% | KM12 colon 4.47%

CN1CCN(c2ccc(Nc3nc(NCCNC(=O)c4ccccc4)c4sccc4n3)cc2)CC1
inactive: T-47D breast 18.1% | BT-549 breast 58.8% | MDA-MB-435 melanoma 59.3% | SW-620 colon 49.1% | MCF7 breast 25.7% | HCC-2998 colon 84% | KM12 colon 59.6%
active: HCT-116 colon 0.236%

O=C(CCCCCCNC(=O)C(O)(O)C(F)(F)F)Nc1ccc(Br)cc1
inactive: BT-549 breast 19.5% | MCF7 breast 13.7% | KM12 colon 14.1%
active: T-47D breast 8.06% | MDA-MB-435 melanoma 6.63% | SW-620 colon 3.78% | HCT-116 colon -6.77% | HCC-2998 colon 1.89%

CN1CCN(c2ccc(Nc3nc(NCCCNS(=O)(=O)c4ccc(Cl)cc4)c4sccc4n3)cc2)CC1
inactive: T-47D breast 11.6% | SW-620 colon 20.7% | MCF7 breast 20% | HCC-2998 colon 20% | KM12 colon 23.3%
active: BT-549 breast -70.2% | MDA-MB-435 melanoma 7.33% | HCT-116 colon 1.81%

O=C1c2ccccc2C23C(=C(c4cncnc4)c4ccccc42)CCCN13 (stereo not given)
inactive: T-47D breast 93.3% | BT-549 breast 120% | MDA-MB-435 melanoma 94.6% | SW-620 colon 103% | MCF7 breast 103% | HCT-116 colon 97.9% | HCC-2998 colon 103% | KM12 colon 96.6%

C/C=C/CC(C)C(O)[C@H](NC(=O)[C@@H]1CCCN1C(=O)[C@](C)(CC)NC(=O)CCCCCCCCC)C(=O)N[C@@](C)(CC)C(=O)N[C@@H](CCC(N)=O)C(=O)N[C@H](CCC(N)=O)C(=O)NC(C)(C)C(=O)NC(C)(C)C(=O)N[C@@H](CCC(N)=O)C(=O)N[C@H](CC(C)C)C(=O)N[C@H](CO)CC(C)C (stereo not given in full)
32.6% (inactive) and -57.5% (active): HCC-2998 colon
51.9% (inactive) and -62.3% (active): MCF7 breast
21.6% (inactive) and -65% (active): KM12 colon
70.6% (inactive) and -7.45% (active): HCT-116 colon
active: BT-549 breast -72.4%
61.9% (inactive) and -23.3% (active): T-47D breast
inactive: SW-620 colon 83.1% and 14.5%
17.4% (inactive) and -95.1% (active): MDA-MB-435 melanoma

C[C@]12CC[C@H]3[C@@H](CC=C4C[C@@H](O)CC[C@@]43C)[C@@H]1CC[C@@H]2[C@](C)(O)CCc1cccnc1
inactive: T-47D breast 36.3% | BT-549 breast 47.7% | MDA-MB-435 melanoma 64% | SW-620 colon 83.1% | MCF7 breast 35.2% | HCT-116 colon 51.9% | HCC-2998 colon 86.7% | KM12 colon 70.2%

C#CCN(C)CCCOc1ccc(NCc2ccc(/C=C/C(=O)NO)cc2)cc1Cl
active: T-47D breast 1.04% | MDA-MB-435 melanoma -25.3% | HCT-116 colon 9.47% | HCC-2998 colon -43.2% | KM12 colon 5.72%
inactive: BT-549 breast 18.8% | SW-620 colon 10.1% | MCF7 breast 10.4%
